Results as given in PubChem BioAssay AID504332 (National Center for Advancing Translational Sciences (NCATS), 2011).
Among all 350,000 compounds or so, about 31,000 (8.9%) were called active. Not shown: some 15% with an inconclusive outcome. This is one part of a sample in which actives are shown more often than they occur. A number with no mark means an inactive call. The call rests on the fitted dose curve; in most records, active means well fitted inhibition curve with a large enough effect; inconclusive means small, poorly fitted or top-dose-only effect; inactive means no such curve, though single readings can be large or run the other way.

These molecules were tested against Histone-lysine N-methyltransferase EHMT2 (Homo sapiens) (UniProt Q96KQ7) (assay: qHTS Assay for Inhibitors of Histone Lysine Methyltransferase G9a). Conditions: G9a H3K9 monomethylation, AlphaScreen, 2 h; series mostly up to 59 µM; activity, negative = inhibition: at the top concentration.
How it was run: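 AlphaScreen detection with an anti-monomethyl H3K9 antibody quantified product after a 2 h room-temperature reaction containing 500 nM biotinylated H3K9 peptide, 20 µM SAM and 20 nM enzyme, which had been preincubated 15 min with compound.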
Further: nearly all actives have a fitted effect of over 75% in size.
On the % scale 0 is the no-effect control and ±100 the full control effect; potency means the concentration at half of the fitted maximal effect.

Sequence of Histone-lysine N-methyltransferase EHMT2 (Homo sapiens) (Q96KQ7 913-1193 limits assumed): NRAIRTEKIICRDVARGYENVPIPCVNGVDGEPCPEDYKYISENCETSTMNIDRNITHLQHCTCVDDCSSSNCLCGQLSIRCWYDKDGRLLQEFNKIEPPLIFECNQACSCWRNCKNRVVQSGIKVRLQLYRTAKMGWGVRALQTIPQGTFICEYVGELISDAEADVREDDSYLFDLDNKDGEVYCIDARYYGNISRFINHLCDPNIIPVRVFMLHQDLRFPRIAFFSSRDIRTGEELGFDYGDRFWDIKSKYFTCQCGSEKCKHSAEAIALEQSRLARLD

How did the “activity, negative = inhibition” value turn out when `CCn1cc(C(=O)N2CCN(c3cc(Cl)ccc3C)CC2)c(=O)c2cc(S(=O)(=O)N3CCCC3)ccc21` was run?
The value was -29.3%.

How did the “activity, negative = inhibition” value turn out when `CCCC(=O)Nc1cc(C(=O)NCc2ccc(OC)cc2)ccc1S(=O)(=O)c1ccc(Cl)cc1` was run?
The value was -30.6%.

For `COc1ccc(S(=O)(=O)NC(C)C(=O)N2CCCCCC2)cc1` (centres undefined), which activity, negative = inhibition is on record?
The activity, negative = inhibition was 14.2% [at 102 µM].

How did the activity, negative = inhibition turn out when `CC(=O)Nc1cccc(NC(=O)c2c(-c3ccccc3)noc2C)c1` was run?
The activity, negative = inhibition was 10.1% [at 12.7 µM].

`Cn1nnc(NC(=S)NC(=O)c2ccccc2)n1` was tested. Which Potency did it give?
Its Potency is 8.91 µM (active).

With `COc1cc(C(c2c(NC(=O)c3ccco3)sc(C)c2C)N2CCOCC2)cc(OC)c1OC` (centres undefined) as the molecule, how does the Potency read?
The Potency was 50.1 µM (active).

How did the activity, negative = inhibition turn out when `COc1cccc2[nH]c(C(=O)NCCc3ccccc3)cc12` was run?
Its activity, negative = inhibition is 21.5% [at 102 µM].

How did the “activity, negative = inhibition” value turn out when `Cc1nnc(NC(=O)C(c2ccccc2)c2ccccc2)s1` was run?
Its value is 14.6% [at 102 µM].

How did the “activity, negative = inhibition” value turn out when `Cc1cc(NC(=O)c2ccc(-c3ccc(Cl)cc3)o2)cc(-c2nc3ncccc3o2)c1O` was run?
The value was 3.7%.

Which “activity, negative = inhibition” value does the source give for `COc1ccc(OC)c(NC(=O)CSc2nc3ccccc3nc2N2CCCCC2)c1` here?
The value was 29.4%.

With `c1cnc(Nc2nc(-c3ccc4ccccc4c3)cs2)nc1` as the molecule, how does the “activity, negative = inhibition” value read?
Its value is 27.1% [at 12.7 µM].

How did the activity, negative = inhibition turn out when `O=S(=O)(Nc1cccc(-c2ccc(N3CCOCC3)nn2)c1)c1ccc(Cl)c(Cl)c1` was run?
Its activity, negative = inhibition is -30.6% [at 102 µM].

`CCc1cccc(-n2nnc(-c3nsc(NC(=O)c4ccc(C)cc4)n3)c2C)c1` was tested. Which “activity, negative = inhibition” value did it give?
The value was -0.566%.

Which “activity, negative = inhibition” value does the source give for `COc1cc(OC)cc(C(=O)Nc2nnc(SCC(=O)NCC3CCCO3)s2)c1` (centres undefined) here?
Its value is 3.54%.

Which “activity, negative = inhibition” value does the source give for `COc1ccc(/C=N/Nc2cc(N3CCOCC3)nc(C)n2)c(OC)c1` here?
Its value is -10.8% [at 102 µM].

How did the “activity, negative = inhibition” value turn out when `CCOC(=O)C1CCN(S(=O)(=O)c2cc(F)ccc2OC)CC1` was run?
Its value is 11.3% [at 102 µM].

For `CC(=O)N1CCCc2ccc(NS(=O)(=O)c3ccc(F)cc3F)cc21`, which “activity, negative = inhibition” value is on record?
Its value is -4.23% [at 12.7 µM].

`O=C(NCCNc1ccccc1[N+](=O)[O-])c1ccccc1F` was tested. Which “activity, negative = inhibition” value did it give?
Its value is 2.67%.

How did the Potency turn out when `Cc1ccc2nc(-c3ccc(O)cc3)c(Nc3ccc4c(c3)OCO4)n2c1` was run?
Its Potency is 3.55 µM (active).

With `CCCc1ccc(OCCNC(=O)c2ccco2)cc1` as the molecule, how does the activity, negative = inhibition read?
The activity, negative = inhibition was 12.8% [at 102 µM].

With `Oc1ccccc1C1=NN(c2ccccc2)C(c2ccccc2)C1` (centres undefined) as the molecule, how does the activity, negative = inhibition read?
The activity, negative = inhibition was 99% [at 102 µM].

How did the “activity, negative = inhibition” value turn out when `O=C1CC(c2nnc(Cc3ccc(Cl)cc3)o2)CN1c1ccccc1` (centres undefined) was run?
The value was -40.5%.

Which “activity, negative = inhibition” value does the source give for `CC1CCN(C(=O)COC(=O)c2cc(=O)[nH]c3ccccc23)CC1` here?
Its value is -8.14% [at 12.7 µM].

How did the “activity, negative = inhibition” value turn out when `C=CCn1c(COc2cccc3cccnc23)nnc1SCC(=O)OC` was run?
The value was -28.7%.

With `COc1cccc(-n2cc(C(=O)O)c3ccccc3c2=O)c1` as the molecule, how does the “activity, negative = inhibition” value read?
Its value is -46.3% [at 102 µM].

`COc1ccc(N(CC(=O)NCCc2ccc(Cl)cc2)S(=O)(=O)c2c(C)nn(C)c2C)cc1` was tested. Which “activity, negative = inhibition” value did it give?
The value was 1.32%.

For `C=CCn1c(SCC(=O)/C(C#N)=C(\C)N)nc2sc(C)c(C)c2c1=O`, which “activity, negative = inhibition” value is on record?
Its value is 10.1%.

`O=C(NCCS(=O)(=O)NCc1ccc(Cl)cc1)c1ccccc1` was tested. Which “activity, negative = inhibition” value did it give?
Its value is -7.35% [at 102 µM].

`Cc1ccccc1Nc1scc(-c2ccc(Br)cc2)[n+]1-c1ccccc1C` was tested. Which Potency did it give?
Its Potency is 20 µM (active).

For `O=C(CSc1nc2[nH]c(=O)[nH]c(=O)c2s1)Nc1cccc(F)c1`, which activity, negative = inhibition is on record?
Its activity, negative = inhibition is 24.5% [at 12.7 µM].

Which “activity, negative = inhibition” value does the source give for `CC(C)c1nc2ccc(C(=O)O)cc2[nH]1` here?
The value was 9.16% [at 102 µM].

For `CCN1C(=O)/C(=C2/Sc3ccccc3N2CCCS(=O)(=O)O)SC1=S`, which Potency is on record?
Its Potency is 39.8 µM (active).

For `COc1ccc(C2NC(=O)N(C)C(C)=C2[N+](=O)[O-])cc1` (centres undefined), which “activity, negative = inhibition” value is on record?
The value was -2.62% [at 102 µM].

`O=C(Cc1ccc(S(=O)(=O)N2CCOCC2)s1)N1CCN(c2ccc(C(F)(F)F)cc2[N+](=O)[O-])CC1` was tested. Which activity, negative = inhibition did it give?
Its activity, negative = inhibition is 5.52% [at 0.501 µM].

With `O=[N+]([O-])/C=C/c1ccc2c(ccn2Cc2ccccc2)c1` as the molecule, how does the Potency read?
The Potency was 31.6 µM (active).

How did the “activity, negative = inhibition” value turn out when `COC(=O)c1c(NC(=O)c2cc(=O)c3c(C)cc(C)cc3o2)sc2c1CCCC2` was run?
The value was -3.65%.

For `Cc1cc(F)ccc1S(=O)(=O)Nc1ccc(C(=O)N(C)Cc2ccco2)cc1`, which activity, negative = inhibition is on record?
The activity, negative = inhibition was 23.8% [at 2.33 µM].

How did the “activity, negative = inhibition” value turn out when `CCOC(=O)c1c(C)[nH]c2c1-c1ccccc1C(=O)C2=O` was run?
Its value is -9.77%.

`Cc1cccc(CCNC(=O)c2ccc3c(c2)nc2n3CCC(C)C2)c1` (centres undefined) was tested. Which “activity, negative = inhibition” value did it give?
Its value is 2.69%.

For `COc1ccc(NC(=O)CSc2nc(C)cs2)cc1`, which “activity, negative = inhibition” value is on record?
The value was 9.68% [at 102 µM].

With `CC(C)C(C)(C#N)NC(=O)CSc1nncn1-c1ccccc1` (centres undefined) as the molecule, how does the activity, negative = inhibition read?
Its activity, negative = inhibition is 10.8% [at 102 µM].

For `CCOCCCNC(=O)c1c(NC(=O)Cc2coc3ccc(C)cc23)sc2c1CCC2`, which “activity, negative = inhibition” value is on record?
The value was -21.4%.

Which “activity, negative = inhibition” value does the source give for `COc1ccc(-c2c(C)nn3c(N4CCC(C(=O)NCCC(C)C)CC4)cc(C)nc23)cc1OC` here?
The value was 5.73%.

With `COc1cc(OC)c(NC(=O)N2CC3CCCN3c3ccccc32)cc1Cl` (centres undefined) as the molecule, how does the Potency read?
The Potency was 8.91 µM (active).

Which “activity, negative = inhibition” value does the source give for `O=C(CCc1ccccc1)NNC(=O)c1ccc(Br)cc1` here?
The value was 2.57% [at 102 µM].

Which “activity, negative = inhibition” value does the source give for `COc1cccc(C2/C(=C(/O)c3ccc(F)cc3)C(=O)C(=O)N2CCN(C)C)c1` (centres undefined) here?
The value was -0.491%.

For `CCCCCC(=O)NC(=S)NNC(=O)c1ccc([N+](=O)[O-])cc1`, which Potency is on record?
The Potency was 8.91 µM (active).

With `COc1cccc(CNCc2c(C(=O)O)n(Cc3ccc(C)cc3)c3cc(C)ccc23)c1OC` as the molecule, how does the “activity, negative = inhibition” value read?
Its value is -34.2%.

For `Fc1ccccc1Oc1ncnc2c1oc1ccccc12`, which “activity, negative = inhibition” value is on record?
Its value is 31%.
